Reference: the supplement of paper PMC6555819

Each sequence was assayed on VDR homodimer (NR concentration 270 nM) (assay: PBM binding z-score (relative to random genomic background probes); higher = stronger binding; sequences stand for … in GC…GCGATTGACAGCGTAGAATGAAGG).
In short: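 On custom Agilent 4×180K arrays, double-stranded probes with 34-nt variable regions carried direct-repeat seeds, single-nucleotide variants, half-site ablations or random human genomic background. Ligand-free nuclear receptor dimers were applied for 1 h, and binding was read with antibodies against each partner (one per run). Binding z-scores come from regression-normalized fluorescence, with the random background probes as reference.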
Sequence CGAACTAGGTCAAGGACAGTTAATCTCCGCACGC has a PBM binding z-score of 0.602.
In the case of ACTATGAGTTGACTTAGGGCAACCGATACGACGC, the PBM binding z-score is reported as 1.26.
In the case of CGGCCTAGGTCAGGGCCAGTATAGGAGGAACGTT, the PBM binding z-score is reported as -0.395.
Work on CGAACTAGGGCATGAGTTGATAGCAAATGCCGAT yielded a PBM binding z-score of 0.329.
Sequence GATACAGGGTCAAGGCCAGAGAACGCGTATTGAT has a PBM binding z-score of 1.59.
For TCTATTAGTTGATTTGGGCAACCGAAACAGCGGA, the PBM binding z-score was 0.414.
With GAATATAGGTAATACAAGGTGAAAGTCCGATTGT the PBM binding z-score was 0.435.
CCTACTAGGCCAAAAAGGTCATTGATGCCGATAA showed a PBM binding z-score of 2.99.
CAAACTAGGTCAACGTCAAAGTCGGTTTGTGCCA showed a PBM binding z-score of 1.07.
Sequence CGTCCAAGGACATAGGAGGTCAGTGAAGACAGAT has a PBM binding z-score of 1.48.
CCTCCTAGGTCATGGTCAGCTAATCTACAGTATG gave a PBM binding z-score of 0.641.
TCGATTAGGTTACCAATGGGGCATTCAGCTTTCT was tested, and the PBM binding z-score was -0.327.
Sequence CCTTACGGTTCACGAGGTTATAGCACGACGAGCG has a PBM binding z-score of 3.82.
For CGAATTAGGTCATCCAGGACAGTGAATACATTGA, the PBM binding z-score was 2.04.
With CCTATTAGTTGACCATAAGGGCAACCGGAGCTCG the PBM binding z-score was 1.15.
CGAACGAGGGCATGATTTGATAGCAAATGCCGAT was tested, and the PBM binding z-score was 0.561.
CGAACTAGGTCAGACCAGGACAGTGAAGGATGAT showed a PBM binding z-score of -0.102.
CAGCCTAAGTCAGGGCCAGTATAGGAGGAACGTT gave a PBM binding z-score of -0.363.
GCTAGTTGGTCAGTATAAGGTCACACACCGGTCG showed a PBM binding z-score of 2.76.
Work on CAGCCTAGGTCAGCGCCAGTATAGGAGGAACGTT yielded a PBM binding z-score of -0.621.
ATCTCTAGGTAACTAAGTTCAGTGAATGCCGAAC showed a PBM binding z-score of 2.04.
Sequence ATCTCTAGGTAAAGATAGTACAGTGAATGCAAAT has a PBM binding z-score of 0.54.
